DAX1 inh-1: inhibits human nuclear receptor DAX1 | P51843 | HEK293 Gal4-DAX1 luciferase reporter, luminescence | inhibition, % at 6.75 µM | 340,000 compounds, 0.99% hits | AID 504766;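 active = inhibition above the mean over all tested compounds plus 3 SD, cut at about 4.2% in these data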;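 note: 0% = DAX1-transfected cells with DMSO and 100% = empty-vector control cells with DMSO; inhibition shows as a rise in luminescence from relieved DAX1 repression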
Target sequence (P51843 207-470 limits assumed): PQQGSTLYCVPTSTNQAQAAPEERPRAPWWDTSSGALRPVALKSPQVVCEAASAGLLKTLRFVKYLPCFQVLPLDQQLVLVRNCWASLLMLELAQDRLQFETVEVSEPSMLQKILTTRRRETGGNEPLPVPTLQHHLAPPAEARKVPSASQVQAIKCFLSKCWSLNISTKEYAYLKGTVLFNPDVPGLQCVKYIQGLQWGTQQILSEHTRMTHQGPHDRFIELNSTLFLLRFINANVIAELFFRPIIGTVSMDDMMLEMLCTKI
hgDAF-12 ag: agonists of H. glycines DAF-12 nuclear receptor; 370,000 compounds, 1.8% hits; activation, % at 6.8 µM; HEK293 GAL4-hgDAF12 UAS-luciferase reporter, agonist luminescence; normalized to butyrate control; AID 687014;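 active = activation above a cutoff set at the mean of all screened compounds plus 3 SD, cut at about 10% in these data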;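 note: 0% = DMSO wells and 100% = sodium butyrate wells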
hcDAF-12 act: H. contortus DAF-12 activation, primary screen | HEK293 hcDAF-12 lit1-tk-luc reporter, luminescence; 0% DMSO, 100% Δ7-dafachronic acid | activation, % at 6.8 µM | 370,000 compounds, 1.4% hits;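 active = activation above the mean of all tested compounds plus 3 SD, cut at about 5.5% in these data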;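 note: 100% = response to 3 µM Δ7-dafachronic acid high control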
ssDAF-12 act: S. stercoralis DAF-12 activation, primary screen; HEK293 ssDAF-12/GRIP1 lit1-tk-luc reporter, luminescence; % of 3 µM dafachronic acid response; activation, % at 6.8 µM; 370,000 compounds, 1% hits; AID 652126;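 active = activation above the mean over all tested compounds plus 3 SD, cut at about 0.9% in these data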;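 note: 0% = DMSO-only wells and 100% = 3 µM delta7-dafachronic acid wells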
DAX1 inh-2: DAX1 (NR0B1) inhibition, primary screen | 370,000 compounds, 1.1% hits | HEK293T StAR-luciferase reporter, SF-1/DAX-1 repression relief | inhibition, % at 6.8 µM;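 active = inhibition above the mean over all tested compounds plus 3 SD, cut at about 3.6% in these data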;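 note: 0% = DAX-1 cells with DMSO and 100% = cells lacking DAX-1 with DMSO; higher inhibition means more luminescence from relief of DAX-1 repression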
DAX1 inh confirm: confirmation of human DAX1 (NR0B1) inhibitors; HEK293T StAR-promoter luciferase reporter, SF-1/DAX-1 repression; inhibition, % at 6.8 µM; shares compounds with DAX1 inh-2; 2,400 compounds, 87% hits;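 active = inhibition above the average of every tested compound plus 3 SD, cut at about 3.8% in these data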;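 note: 0% = DAX-1 cells with DMSO and 100% = no DAX-1 control cells with DMSO; active compounds raise luminescence by relieving repression of the StAR reporter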
SF1 AF2mut Luc: counter-screen for DAX1 inhibitors: nonselective inhibitors with SF-1 AF2 mutant; shares compounds with DAX1 inh-2; HEK293 StAR-luciferase, luminescence; inhibition, % at 6.8 µM; 2,400 compounds, 78% hits;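 active = inhibition above the mean of all tested compounds plus 3 SD, cut at about 3% in these data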;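 note: 0% = DAX-1 transfected cells with DMSO and 100% = cells without DAX-1 with DMSO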
LXRb hcDAF ctr: activates human LXR-beta, counter-screen for hcDAF-12 agonists | HEK293 Gal4-LXR tk-luc reporter, luminescence, 24 h; normalized: DMSO 0%, positive control 100% | shares compounds with hcDAF-12 act | activation, % at 6.8 µM | 3,400 tested, under 10 active;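 active = mean percent activation of the reporter above a cutoff set as the average over tested compounds plus their standard deviation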
Target sequence (P55055 whole entry, looked up, the tested form may be a part): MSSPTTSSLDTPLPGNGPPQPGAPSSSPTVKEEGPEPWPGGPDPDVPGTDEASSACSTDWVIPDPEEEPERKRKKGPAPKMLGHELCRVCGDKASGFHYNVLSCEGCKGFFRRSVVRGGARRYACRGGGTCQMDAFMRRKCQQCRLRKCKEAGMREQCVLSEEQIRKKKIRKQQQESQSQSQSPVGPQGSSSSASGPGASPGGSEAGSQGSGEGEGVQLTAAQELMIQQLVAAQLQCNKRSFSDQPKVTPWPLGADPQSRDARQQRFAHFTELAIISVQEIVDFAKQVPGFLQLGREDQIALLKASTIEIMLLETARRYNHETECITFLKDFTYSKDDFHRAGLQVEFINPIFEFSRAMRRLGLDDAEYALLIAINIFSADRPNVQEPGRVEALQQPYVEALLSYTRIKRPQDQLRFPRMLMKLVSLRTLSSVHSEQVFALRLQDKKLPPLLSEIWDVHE
hcDAF12 conf: confirmation of H. contortus DAF-12 agonists | HEK293 hcDAF-12 lit1-tk-luc reporter, luminescence; % of Δ7-dafachronic acid response | 3,400 compounds, 61% hits | activation, % at 6.8 µM | shares compounds with hcDAF-12 act | AID 743032;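 active = mean activation across triplicate tests above the threshold derived from the earlier primary screen, cut at about 5.5% in these data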;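 note: 0% = DMSO only wells and 100% = 3 µM Δ7-dafachronic acid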
hgDAF12 conf: hgDAF-12 agonism, confirmation assay | shares compounds with hgDAF-12 ag | HEK293 GAL4-hgDAF12 luciferase reporter, agonist mode; percent of butyrate response | activation, % at 6.8 µM | 3,300 compounds, 80% hits | AID 743050;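 active = mean activation over triplicate wells above the hit cutoff derived from the earlier primary screen, cut at about 11% in these data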;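 note: 0% = DMSO low control and 100% = 2 mM sodium butyrate high control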
LXR ag 2: counter-screen for DAF-12 agonists: agonists of human LXR-beta. shares compounds with hgDAF-12 ag. HEK293 Gal4-LXR luciferase reporter, 24 h. activation, % at 6.8 µM. 3,300 tested, under 10 active. AID 743051;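 active = mean activation of the triplicate above a set limit carried over from the primary screen, none filed active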
* = called active by the depositor; · = no result given. This is a sample that favours compounds with a hit; in the whole collection about 4.1% have one here.

SMILES	DAX1 inh-1	hgDAF-12 ag	hcDAF-12 act	ssDAF-12 act	DAX1 inh-2	DAX1 inh confirm	SF1 AF2mut Luc	LXRb hcDAF ctr	hcDAF12 conf	hgDAF12 conf	LXR ag 2
Cc1cnc(C(=O)OCc2cc(=O)n3c(C)cccc3n2)cn1	0	4	-1	-1	0	·	·	·	·	·	·
O=C(Nc1nsc(-c2ccccc2)n1)c1cccs1	0	15*	3	1	4.5*	7.9*	4.5*	·	·	16*	1
Cc1ccc2nc(C(C)(C)C)c(Cc3cccc(Cl)c3)n2c1	·	9	5	0	2	·	·	·	·	·	·
CN(C)c1ccc(-c2csc(C(O)c3ccccc3)n2)cc1 (stereo not drawn)	·	14*	4	0	6.4*	9.5*	8.6*	·	·	19*	1
CCC(=O)Nc1ccc(OCc2nc3ccccc3s2)cc1	2	20*	11*	2.5*	9.4*	15*	7.7*	1	11*	16*	1
N/C(=N\OC(=O)c1ccccc1Cl)c1ccncc1	0	14*	6.2*	1	5.6*	6.8*	5.3*	·	·	13*	1
c1ccc(OCc2nnc(SCc3nc4ccccc4[nH]3)n2-c2ccccc2)cc1	·	-1	-1	-2	-1	·	·	·	·	·	·
CC(C)c1[nH]nc2c1C(c1ccccc1)N(Cc1ccccc1)C2=O (stereo not drawn)	·	-3	0	-1	0	·	·	·	·	·	·
O=C(NCCc1ccccc1)c1oc2ccccc2c1COc1ccccc1	1	2	-3	-2	0	·	·	·	·	·	·
Nc1nc2c(ncn2[C@@H]2O[C@H](CNCc3cnc(N4CCOCC4)nc3)[C@@H](O)[C@H]2O)c(=O)[nH]1	·	4	-1	0	-1	·	·	·	·	·	·
Cn1c(/N=C(\N)c2ccccc2)nc2ccccc21	4.5*	21*	14*	1.7*	8.4*	13*	9.9*	1	17*	20*	1
CC(C)(C)c1ccc(COC(=O)Nc2ccc(F)cc2)cc1	-1	3	0	-1	0	·	·	·	·	·	·
COc1cccc(C(=O)NCC[N+](C)(C)C)c1	·	0	-1	-1	-2	·	·	·	·	·	·
COc1ccc(/C=C/C(=O)Nc2ccccc2C(=O)O)cc1	-2	14*	6.2*	0	5.2*	7.9*	3	·	·	11*	1
CC1CCCN(c2cccc3c2S(=O)(=O)N(Cc2cccc(Cl)c2)[C@@H](C)[C@H](c2ccccc2)O3)C1 (stereo partly drawn)	·	2	0	-1	2	·	·	·	·	·	·
COCCCNc1ccn2nc(-c3cccc(Cl)c3)cc2n1	·	21*	8.5*	1	5.3*	13*	4.8*	2	9.2*	21*	1
Cc1csc(-c2nc3ccccc3n2C(C(=O)NC(C)(C)C)c2cc3ccccc3o2)c1 (stereo not drawn)	·	16*	9.4*	1.9*	11*	6.6*	6.0*	1	11*	18*	1
C/C(=N\NC(=O)c1ccncc1)c1ccc(NC(=O)c2ccc(Cl)cc2)cc1	2	17*	1	0	7.5*	3	2.9*	·	·	4	0
Nc1c(-c2ccccc2)cnc2c(-c3ccccc3)cnn12	4.8*	20*	11*	1.3*	4.9*	14*	3.6*	2	9.3*	11*	1
Cc1ccccc1NC(=S)NNC(=O)c1ccoc1C	1	6	2	-1	1	·	·	·	·	·	·
Cn1nnnc1SCC(=O)Nc1ccc2c(c1)OCCO2	4	15*	3	0	6.5*	8.2*	3	·	·	14*	1
Cc1ccccc1Cn1cc(CN2[C@H](Cc3ccccc3)COc3cc(Br)ccc3S2(=O)=O)nn1	·	0	0	-1	0	·	·	·	·	·	·
c1ccc2c(C3=NNC(=NC4CC4)SC3)c[nH]c2c1	0	20*	14*	2.1*	7.0*	19*	7.1*	2	7.6*	13*	1
O=C1CCSc2c1ccc1ccccc21	3	2	0	0	1	·	·	·	·	·	·
Cc1nc(Nc2nc3ccccc3o2)nc(C)c1C	4	15*	6.0*	0	4.6*	14*	5.8*	·	·	16*	1
SMILES	DAX1 inh-1	hgDAF-12 ag	hcDAF-12 act	ssDAF-12 act	DAX1 inh-2	DAX1 inh confirm	SF1 AF2mut Luc	LXRb hcDAF ctr	hcDAF12 conf	hgDAF12 conf	LXR ag 2
c1coc(-c2cc3nc(NC4CCCCC4)ccn3n2)c1	·	22*	10*	1.2*	10*	15*	10*	2	12*	19*	1
CCOc1ccc(-c2ccc(SCC)nn2)cc1	0	24*	5	0	7.9*	14*	6.7*	·	·	19*	1
O=Nc1c2cc3ccccc3[nH]c-2c2ccccc12	0	23*	10*	1.1*	7.7*	9.8*	8.4*	2	12*	23*	1
CCc1cccc(Nc2cc(C)n(-c3cccc(CC)c3)c(=O)c2)c1	·	4	-2	-1	1	·	·	·	·	·	·
Cc1ccc2nc(N(CCN3CCOCC3)C(=O)CCS(=O)(=O)c3ccccc3)sc2c1	4	14*	0	0	5.1*	6.8*	4.8*	·	·	11*	0
O=C(Nc1n[nH]c(=S)s1)c1ccc2ccccc2c1	1	14*	3	0	16*	13*	6.3*	·	·	13*	1
O=C(Cn1nnc2ccccc21)OCc1ccccc1	0	2	-1	-1	0	·	·	·	·	·	·
CC(C)(C)C(=O)O[C@@H]1CCC[C@@]2(C(=O)N(Cc3ccccc3)c3ccccc32)[C@H]1NC(=O)CCc1ccccc1	·	-1	-3	-1	0	·	·	·	·	·	·
Cc1cc(Br)cn2c(CC(C)(C)C)c(-c3cccc(Cl)c3)nc12	·	-2	1	0	0	·	·	·	·	·	·
CC(C)N1CCCCC(NC(=O)c2cccc(C(F)(F)F)c2)C1=O (stereo not drawn)	·	-5	1	-1	-1	·	·	·	·	·	·
COc1ccc(-c2nn(-c3ccccc3)cc2N)cc1	2	16*	4	0	5.3*	9.2*	5.8*	·	·	16*	0
